In PubChem BioAssay AID463173 (ICCB-Longwood Screening Facility, Harvard Medical School, 2010):
Among all 52,000 compounds or so, about 4,300 (8.3%) were called active. This excerpt belongs to a sample that is enriched for actives. Values without a mark were called inactive. Cut-off read from the data, not from the text of the source: active = survival mostly below about 52% (no sharp cut-off); inactive = mostly above about 56%.

What follows are compounds tested on DeltatarO mutant (assay: S. aureus survival, RN4220 and DeltatarO strains – OD600, teichoic acid synthesis inhibitors, primary screen (AID 463173)). Details: S. aureus RN4220 wild type/DeltatarO growth, OD600, 18 h, stronger effect = lower value, screened at 18.75 µg/mL (by protocol).

Structure (SMILES) | survival
CCc1ccc2oc(-c3cc(NC(=O)c4cccs4)ccc3Cl)nc2c1 | 19% (active)
CCCCCn1c(=O)[nH]c2cc(C(=O)N3CCN(c4ccccc4)CC3)ccc2c1=O | 68%
Cc1ccc(NC(=O)CCCn2c(=O)c3cccn3c3ccccc32)c(Cl)c1 | 51%
CCN(CC)c1ccc(NC(=O)c2sc3nc4c(cc3c2N)CN(C)CC4)cc1 | 181%
CCOc1ccccc1Nc1nc2ccccc2nc1NS(=O)(=O)c1ccc(Cl)cc1 | 79%
COc1ccc(OC)c(C2C(C(=O)N3CCCCC3)=C(C)Nc3nc4ccccc4n32)c1 (configuration not stated) | 63%
O=C(NCc1ccccc1)C(=O)NCC(c1ccc2c(c1)OCO2)N1CCOCC1 (configuration not stated) | 92%
Cc1cc(C)c(-c2csc(-c3cc4ccccc4oc3=O)n2)cc1C | 31% (active)
CCOc1ccc(S(=O)(=O)NCCc2sc3nc(-c4ccc(F)cc4)nn3c2C)cc1 | 67%
COC(=O)c1c(NC(=O)c2nc(SCc3cccc(C)c3)ncc2Cl)sc2c1CCCC2 | 113%
COC(=O)c1c(SC)nc2ccccc2c1OCc1cc(C)ccc1C | 144%
COc1ccc2c(c1)-c1nc(NC(=O)c3ccc(C)cc3)sc1CC2 | 5% (active)
CC(NC(=O)CN1C(=O)COc2ccc(S(=O)(=O)N3CCCCCC3)cc21)c1ccccc1 (configuration not stated) | 68%
COc1ccc(NC(=O)Cn2nnnc2-c2ccccc2F)c(C)c1 | 74%
CCOC(=O)c1c(-c2ccc(C)cc2)csc1NC(=O)c1cc(=O)c2ccc(C)cc2o1 | 109%
Cc1cc(C)c2c(n1)nn1c(C)c(CCC(=O)NCc3ccc(Cl)cc3)c(C)nc21 | 80%
CC(C)(C)OC(=O)N1CCC(c2c(C(=O)N3CCOCC3)cnn2-c2ccccc2Cl)CC1 | 78%
CCOC(=O)c1c(NC(=O)CCCOc2ccc(C)cc2)sc2c1CCC(C)C2 (configuration not stated) | 10% (active)
CCN(Cc1ccccc1)C(=O)c1cc2c(=O)[nH]c3ccc(C)cc3c2s1 | 49%
O=C(CCS(=O)(=O)c1ccc(Br)s1)Nc1cc(C(F)(F)F)cc(C(F)(F)F)c1 | 42% (active)
CS(=O)(=O)N1CCc2cc(C(=O)Nc3ccc(C(F)(F)F)cc3)ccc21 | 76%
Cc1cc(Cl)ccc1NC(=O)CCCn1nc(C)c2c(C)n(-c3ccccc3)nc2c1=O | 112%
COc1cc2ccccc2cc1C(=O)Nc1cc(-c2nc3ccccc3o2)ccc1C | 111%

Structure (SMILES) | survival
Cc1ccc(-c2nc(C)c(CCNC(=O)c3ccccc3Br)s2)cc1 | 72%
CCOc1cccc(CC(=O)N2CCc3c([nH]c4ccccc34)C2c2ccc(SC)cc2)c1OCC (configuration not stated) | 107%
CC1CCc2c(sc(NC(=O)Cc3ccccc3)c2C(=O)Nc2ccc(Cl)cc2)C1 (configuration not stated) | 57%
COc1ccc(Br)cc1CNC(=O)CCSCc1ccc(C)cc1 | 81%
COc1ccc(OC)c(-c2cc(C(=O)NC(C)c3ccccc3)no2)c1 (configuration not stated) | -14% (active)
COC(=O)c1ccn(-c2nc(-c3ccc(Cl)cc3)cc(C(F)(F)F)n2)n1 | 13% (active)
COc1ccccc1N1CCN(C(=O)CSc2nc3ccccc3nc2Cc2ccc(F)cc2)CC1 | 95%
CCOC(=O)N1CCc2c(sc3c2c(=O)n(-c2ccc(CC)cc2)c(=O)n3CC(=O)c2ccc(F)cc2)C1 | 80%
COC(=O)c1cc(NC(=O)CCc2c(C)nc3c4c(C)cc(C)nc4nn3c2C)cc(C(=O)OC)c1 | 56% (active)
CC1(C)Oc2ccc(C(=O)N/N=C/c3cccs3)cc2NC1=O | 58%
COc1ccc2cc(C(=O)NCc3ccc4c(c3)CCN4C(=O)c3ccccc3)[nH]c2c1 | -1% (active)
CCOC(=O)c1c(NC(=O)COc2ccccc2F)sc2c1CCCC2 | 67%
Cc1ccc(CN(C(=O)COc2ccccc2Cl)c2ccccn2)o1 | 59%
Cc1ccc(-c2nc(SCc3ccc(Br)cc3)n3[nH]c(=O)cc3n2)cc1 | 37% (active)
O=C(NC(=S)NCc1ccccc1)c1ccco1 | 71%
O=C(CSc1nc2cc(C(=O)NC3CCCC3)ccc2c(=O)n1CC1CCCO1)c1cccc(Cl)c1 (configuration not stated) | 20% (active)
CCOCCCNC(=O)C(c1ccccc1)N1Cc2ccccc2C1=O (configuration not stated) | 96%
CC(C)CC1CC(C)(C(=O)CSc2n[nH]c(-c3ccccc3)n2)OC1=O (configuration not stated) | 80%
COc1ccccc1NC(=O)c1oc2ccccc2c1NC(=O)c1c(F)cccc1F | 51%
CCc1cccc(NC(=O)CSc2nnc(-c3cc4occc4n3C)n2-c2ccccc2C)c1 | 89%
COc1cc(NC(=O)CCc2c(C)nc3nc(-c4cc(OC)cc(OC)c4)nn3c2C)cc(OC)c1 | 83%
Cc1c(NC(=O)c2cc(=O)c3cc(Cl)ccc3o2)c(=O)n(-c2ccccc2)n1C | 43% (active)
O=C(CCN1N=C(c2ccccc2)CCC1=O)NCCc1ccc(Cl)cc1 | 122%

Structure (SMILES) | survival
CCN(CC)CCn1c(=N)n(CCOc2ccccc2Cl)c2ccccc21 | 59%
Oc1ccc(Nc2nc(-c3ccc(Cl)cc3)nc3ccccc23)cc1 | 3% (active)
Cc1ccccc1C(=O)Nc1nc2c(s1)CC(C(C)(C)C)CC2 (configuration not stated) | 115%
O=C(Nc1c(Cl)cccc1Cl)c1cc(-c2ccc3c(c2)OCO3)on1 | 39% (active)
Cc1ccc(C(=O)O)cc1Nc1nc2ccccc2n2nnnc12 | 82%
O=C(Nc1ccc(S(=O)(=O)N2CCC(c3nc4ccccc4s3)CC2)cc1)c1ccccc1 | 104%
CCOc1ccc(C(C)C)cc1S(=O)(=O)Nc1cccc(-c2ccc(N3CCOCC3)nn2)c1 | 87%
O=S(=O)(c1ccc2nsnc2c1)N1CCCCC1 | 66%
COc1ccc(-c2nnn3c2nc(NCc2ccccc2)c2ccccc23)cc1 | 89%
Cn1nnnc1SCCCNCc1cc(Cl)ccc1OCc1ccccc1 | 72%
O=C(COCc1cc(-c2cccs2)on1)NCc1ccc(Cl)cc1 | 64%
COc1ccc(/C=C(\C#N)C(=O)NCc2ccco2)cc1C | 80%
COc1cc(C(CC(=O)Nc2cc(C)ccn2)N2Cc3ccccc3C2=O)cc(OC)c1OC (configuration not stated) | 76%
COc1ccc(C(=O)N(Cc2ccc(C(C)C)cc2)C2CCS(=O)(=O)C2)cc1 (configuration not stated) | 62%
CCOc1ccc(NC(=O)CSc2ccc(-c3sc(-c4ccccc4)nc3C)nn2)cc1 | 15% (active)
COc1cccc(-c2cn3c(n2)sc2cc(C(=O)NCc4ccccc4F)ccc23)c1 | 60%
Cn1nnnc1SCCCNCc1ccc(-c2cccc(Cl)c2)o1 | 97%
COc1ccccc1CNC(=O)c1ccc2c(c1)sc1nc(-c3ccc(F)cc3)cn12 | 63%
CC(=O)Nc1ccc(OCC(O)CN2CCN(c3ccc(C)c(Cl)c3)CC2)cc1 (configuration not stated) | 76%
CC(=O)NC(C)c1nc2ccccc2n1Cc1ccccc1Cl (configuration not stated) | 83%
CCN(CC)S(=O)(=O)c1ccc(NC(=O)c2ccccc2)cc1 | 77%
COc1ccc2oc(=O)c(-c3nnc(-c4ccccc4)o3)cc2c1 | 69%
Cc1nc2sc(C(=O)N(C)Cc3ccccc3)c(NC(=O)c3ccccc3)c2c(C)c1Cl | 60%

Structure (SMILES) | survival
O=C(Nc1ccc(-c2nc3cc(Cl)ccc3o2)cc1)c1cc(Br)ccc1Cl | 93%
CCCc1cc(=O)[nH]c(Nc2cc(C)cc(C)c2)n1 | 108%
COc1cccc(CN2C(=O)C3(SCC(=O)N3c3ccc(C(C)C)cc3)c3ccccc32)c1 (configuration not stated) | 55%
COc1ccccc1NC(=O)CN1C(=O)CC(c2ccc(C)c(C)c2)=Nc2ccccc21 | 84%
CCC(=O)N1CCc2cc(S(=O)(=O)CCC(=O)Nc3ccc(OC(F)(F)F)cc3)ccc21 | 83%
Cc1ccc(C(=O)CSc2ncn(-c3ccccc3)n2)c(C)c1 | 42%
Cc1ccc(-c2c(CN3CCN(c4cccc(C)c4C)CC3)csc2C)cc1 | 21% (active)
CC(C)Nc1nc(Cl)nc(NCCO)n1 | 110%
CCc1nc2ccc(C(=O)NCCc3ccccc3OC)cc2nc1CC | 73%
Cc1c(Cl)cccc1NC(=O)c1ccc2c(c1)CCCN2S(C)(=O)=O | 70%
Cc1ccc(Cn2cccc2C2=NC(C)(C)CO2)cc1 | 45% (active)
O=C(CSc1nnc2ccc3ccccc3n12)Nc1ccccc1Cl | 76%
COc1cc(NC(=O)N2CCC(CN3CCc4ccccc4C3)CC2)cc(OC)c1 | 70%
CCN(CC)c1ncccc1C(=O)NCc1cccs1 | 81%
O=C1Nc2ccccc2C1=Nc1ccc(Br)cc1 | 74%
COc1ccc(CNC(=O)c2cc3oc4ccccc4c3n2C)cc1OC | 43% (active)
Cc1ccc(C(=O)c2oc3ccccc3c2NC(=O)COc2ccccc2Cl)cc1 | 123%
CCc1ccc(NC(=O)c2ccc3c(c2)nnn3CC)cc1 | -4% (active)
CC1CN(C(=O)NCc2ccccc2)c2cc(Cl)ccc2O1 (configuration not stated) | 49%
Cc1ccc(Cl)cc1NC(=O)Cn1c(=O)oc2cc(S(=O)(=O)N3CCCC3)ccc21 | 81%
COc1ccc(N2CCN(CCCNC(=O)c3ccc4nc(N5CCCCC5)sc4c3)CC2)cc1 | 78%
CCOc1ccc(NS(=O)(=O)c2ccc3[nH]cc(C(=O)NCc4ccccc4)c(=O)c3c2)cc1 | 79%
O=C(CSc1nc2c([nH]c3ccccc32)c(=O)n1-c1ccccc1F)Nc1cccc(C(F)(F)F)c1 | 74%
